# Screening data as filed in PubChem.
# Only some compounds are listed: those with a hit (about 2.3% of all), similar ones and a draw of the others.
# KLK7 zymogen act: activators of human kallikrein-7 zymogen; purified proKLK7, EDANS-DABCYL substrate fluorescence; 100% is mature enzyme control, 0% vehicle; activation, % at 7 µM; 370,000 compounds, 0.9% hits;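 active means activation above the mean of all tested compounds plus 3 SD, computed per campaign excluding outliers beyond control limits, cut at about 13% in these data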
# Target sequence (P49862 whole entry, looked up): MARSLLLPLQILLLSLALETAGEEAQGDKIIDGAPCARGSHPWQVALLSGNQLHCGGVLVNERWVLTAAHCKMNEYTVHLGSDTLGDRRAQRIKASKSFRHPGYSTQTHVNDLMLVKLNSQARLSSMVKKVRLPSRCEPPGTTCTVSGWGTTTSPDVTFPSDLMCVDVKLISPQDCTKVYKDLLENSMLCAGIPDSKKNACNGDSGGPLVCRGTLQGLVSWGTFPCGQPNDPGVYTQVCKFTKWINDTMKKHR
# ADAM17 inh: inhibits human ADAM17; P78536; recombinant ADAM17, EDANS/DABCYL FRET peptide cleavage; inhibition, % at 6.95 µM; 370,000 compounds, 0.83% hits; AID 720648;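 active means inhibition above the mean of compounds lying between control limits plus 3 SD, set per campaign, cut at about 8.5% in these data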;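 further: 0% = DMSO-only wells as the low control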
# ADAM10 inh: inhibitors of human ADAM10; AID 720582; 370,000 compounds, 0.62% hits; O14672; recombinant ADAM10, EDANS/DABCYL FRET peptide cleavage, 3 h; inhibition, % at 7 µM;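 active means inhibition above a per-campaign cutoff equal to the mean of compounds falling between control-based bounds plus 3 SD, cut at about 20% in these data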;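 further: 0% = DMSO wells while the 100% control is not disclosed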
# V-ATPase pHluor: regulators of yeast V-ATPase proton transport; AID 504577; response, % at 10 µM; S. cerevisiae, pHLuorin cytosolic pH fluorescence; 350,000 compounds, 0.37% hits; in the data active means response mostly above about 7.3%, no sharp cut-off; inactive means mostly below about 5.4%; further: actives read high
# VATPase regulator: yeast V-ATPase proton transport regulation | shares compounds with V-ATPase pHluor | S. cerevisiae pHLuorin cytosolic pH | response, % at 10 µM | 980 compounds, 2% hits; in the data active means response above about 24%;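 further: plate controls were vehicle wells for no effect and positive control wells for full effect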
# * = called active by the depositor; . = no result given.
SMILES,KLK7 zymogen act,ADAM17 inh,ADAM10 inh,V-ATPase pHluor,VATPase regulator
CC1(C)CC1C(=O)Nc1ccc([N+](=O)[O-])cc1Br (stereo unspecified),0.7,3.4,16.1,-4.3,.
CCN(CC)CCN(C(=O)c1ccc2c(c1)CCCC2)c1nc2ccc(F)cc2s1,-0.5,-3.9,-9.3,1.5,.
CCOC(=O)c1cccc(C(=O)OCC)n1,0.5,-1.7,-0.9,1.0,8.0
CN1CCN(CCCC(=O)c2ccc(F)cc2)CC1,0.1,-2.0,-1.1,3.9,0.3
CC(C(=O)N(C)C)N1c2cccc3cccc(c23)S1(=O)=O (stereo unspecified),8.0,-36.2,-153.1,-1.5,.
O=C(CSc1n[nH]c(-c2ccco2)n1)Nc1ccccc1Cl,-0.4,-1.2,-1.2,12.0*,-2.5
O/N=C/c1cc(Br)ccc1OCc1ccc(F)cc1,-0.2,4.4,12.9,-0.1,.
Cc1ccc2[nH]c(=O)c(C(c3nnnn3CC3CCCO3)N3CCc4ccccc4C3)cc2c1 (stereo unspecified),1.2,-18.6,-69.0,1.4,.
Cc1cc(=O)oc2c(C)c(OC(C)C(=O)NCC(O)c3ccccc3)ccc12 (stereo unspecified),-1.1,-37.5,-140.1,3.4,.
O=C(O)CCN1C(=O)C2C3CC(C2C1=O)C1C(c2ccccc2)c2sc(=O)n(-c4ccccc4)c2SC31 (stereo unspecified),-0.3,-1.4,-2.9,9.2*,3.0
CSc1nccc(N2CCN(c3ccc(F)cc3)CC2)n1,0.0,-0.8,-1.6,11.0*,-1.2
O=c1c(C=Nc2ccc(Cl)cc2)c[nH]n1-c1cccc(Cl)n1,-0.8,2.1,-10.0,10.6*,-3.9
FC(F)(F)c1cc(C(F)(F)F)n2nc(-c3sccc3-n3cccc3)cc2n1,-0.5,-2.8,-6.2,11.9*,-1.5
CC(C)(C)n1cnc(C(N)=O)c1N,-0.1,-3.5,3.0,9.5*,1.9
O=C(Cc1c[nH]c2ccccc12)Nc1ccc(Nc2cccnc2)c(-c2ccc(OC(F)(F)F)cc2)c1,-0.1,0.7,0.0,.,.
Cc1ccc(C(=O)N2CCC[C@@H]2C(=O)N2CCC[C@@H]2C(=O)NCc2ccccc2)cc1,0.0,-2.4,-0.3,.,.
O=S(=O)(c1ccc(Cl)nc1)N1CCc2ccccc21,-1.1,-1.3,-0.9,11.8*,1.0
Cc1ccc(NC(=O)c2cc(C)on2)cc1,-0.4,-2.1,5.6,6.9*,1.9
Cc1cccc(C)c1NC(=O)CNC(=O)c1ccncc1,-0.2,1.1,6.8,8.3*,-2.0
COc1ccccc1C(=O)Nc1nc(-c2ccc(S(=O)(=O)N3CCOCC3)cc2)cs1,-13.4,3.3,-7.7,3.0,.
C[C@H](CO)N1C[C@H](C)[C@@H](CN(C)S(=O)(=O)c2ccc(F)cc2)Oc2c(NC(=O)Nc3ccc(C(F)(F)F)cc3)cccc2C1=O,-0.4,6.4,14.4,3.8,.
CC(C)C(NC(=O)c1ccccc1NC(=O)c1ccccc1)C(=O)NCCCn1ccnc1 (stereo unspecified),.,.,.,9.5*,0.6
Cc1ccccc1C(=O)N[C@H](C(=O)N1CCC[C@H]1C(=O)NC1CCCC1)C1CCCCC1,0.8,-2.3,-0.3,.,.
Cc1ccc(S(=O)(=O)N2CCN(C(=O)COC(=O)CCOc3cc(C)ccc3C)CC2)cc1,0.0,1.0,-1.5,10.1*,2.1
CSc1nc2cc(S(=O)(=O)N3CCOCC3)ccc2s1,0.8,-1.3,-2.0,18.7*,-0.3
SMILES,KLK7 zymogen act,ADAM17 inh,ADAM10 inh,V-ATPase pHluor,VATPase regulator
Cc1cccc2nc(-c3ccccc3)c(-c3ccc(CN4CCC5(CC4)CNc4ccccc45)cc3)nc12,0.1,-1.9,-6.0,.,.
COc1cc(OC)cc(-c2c(-c3cccs3)c3cc(-c4ccc(CN5CCOCC5)cc4)ccc3n2C)c1,-0.7,-5.8,-30.1,7.8*,-69.5
CCNC(=O)COC(=O)CCC(=O)c1ccc(F)cc1,-0.1,-3.8,2.2,0.8,1.3
Clc1ccccc1OCCCOc1cccc2cccnc12,-0.3,-2.6,5.9,11.8*,19.6
COc1ccc(-c2nc3ccccc3c(=O)n2NC(=O)Cc2ccccc2)cc1,0.4,1.7,2.0,9.8*,0.8
CCOC(=O)COn1c(=O)c[n+]([O-])c2ccccc21,2.5,-6.7,-13.4,15.3*,-0.6
CCOC(=O)C1CCN(C(=O)CN(c2cccc(C(F)(F)F)c2)S(C)(=O)=O)CC1,0.7,1.9,7.8,12.3*,1.2
CC(C)C[C@H]1COc2cccc(F)c2S(=O)(=O)N1,-0.3,0.6,-4.5,.,.
CCOC(=O)C1C(=O)N(O)CC1c1cccc(Oc2ccccc2)c1 (stereo unspecified),-0.1,-0.6,7.2,12.5*,0.1
O=C(CS(=O)(=O)c1ccccc1)Nc1ccc(Cl)cn1,-0.2,-0.4,-1.9,2.0,.
CCC(=O)Oc1ccc2oc(=O)cc(C)c2c1,1.3,-0.1,-6.3,-0.1,.
COc1cccc(-c2noc(CCC(=O)Nc3cccnc3)n2)c1,0.0,-1.2,6.9,0.0,.
CC(C)CNC(=O)OCc1cn(Cc2c(F)cccc2F)nn1,0.4,0.9,0.7,.,.
Cc1ccc(NC(=S)Nc2cc(-c3ccccc3)[nH]n2)cc1Cl,0.0,3.6,15.6,4.9,.
Cc1onc(-c2ccccc2)c1C(=O)c1c[nH]c(C(=O)NCc2ccncc2)c1,0.3,-5.6,-2.4,10.8*,2.4
CC1=C(C#N)CCC(=O)N1Cc1c(F)cccc1Cl,0.3,-0.5,0.1,8.8,-3.4
CC(C)OP(=O)(OC(C)C)C(NC(=O)c1cccc([N+](=O)[O-])c1)C(N)=O (stereo unspecified),0.3,-5.2,0.1,9.1,2.8
CN(C)c1ccc(C(=O)NCCc2ccccc2-c2ccccc2CCC(=O)NCc2ccccc2)cc1,0.3,-1.1,-0.8,.,.
C[C@@H]1CN([C@@H](C)CO)S(=O)(=O)c2ccc(Br)cc2O[C@H]1CN(C)C(=O)c1ccccc1,0.2,-4.4,-7.7,69.1*,1.1
COC(=O)c1ccc(NC(=O)c2snnc2-c2ccccc2)cc1,-0.1,2.7,-2.8,8.2*,2.1
NC(N)=NN=C1c2ccccc2-c2ccccc21,-0.8,-0.9,-5.8,200.6*,-5.0
COc1cccc(N2C(=O)/C(=C\c3cccs3)NC2=S)c1,-0.3,-4.1,-4.8,20.6*,-4.1
COc1cccc(NC(=O)C(OC(=O)/C=C/c2ccc3c(c2)OCO3)c2ccccc2)c1 (stereo unspecified),-27.5,-12.0,-42.5,10.8*,-0.3
Cc1cc(C)c(OCCOCCN2CCNCC2)c(C)c1,0.0,1.6,9.2,16.4*,-0.3
CCN=C1NC(c2ccc(F)cc2)C(C(=O)OC)=C(C)N1Cc1cccc(C(F)(F)F)c1 (stereo unspecified),0.1,-1.7,-5.4,.,.
SMILES,KLK7 zymogen act,ADAM17 inh,ADAM10 inh,V-ATPase pHluor,VATPase regulator
COC(=O)c1ccc2nc(-c3ccco3)c(Cc3ccsc3)n2c1,-1.2,-10.1,-35.1,.,.
N#CC1=C(N)N(c2ccccc2)C2=C(C(=O)CCC2)C1c1ccsc1 (stereo unspecified),-1.6,0.2,-0.1,10.3*,-3.1
O=C1[C@H](c2ccccc2)[C@@H](c2ccncc2)N1c1ccncc1,0.1,-0.9,0.0,.,.
COc1ccc(Cc2n[nH]c(=O)c3ccccc23)cc1OC,0.5,5.0,8.4,21.6*,3.4
O=C(NC(=S)Nc1cccc(S(=O)(=O)NC2=NCCC2)c1)c1cc(-c2ccco2)nc2ccccc12,0.1,-81.4,-200.5,13.4*,-3.1
COc1cc(/C=N/NC(=O)CN2CCCCC2)ccc1OCc1ccccc1,-0.1,-0.8,-3.5,9.6*,-2.4
CC1CCN(c2nc(-c3ccc(F)cc3)cc(C(F)(F)F)n2)CC1,0.2,-2.0,9.9,8.6*,2.1
